Rows were chosen to be rich in hits. Some 1.8% of all compounds tested hit in one or more screens of this group.
ClpP mod – qHTS Assay for Activators of ClpP; ATP-dependent Clp protease proteolytic subunit (Bacillus subtilis (strain 168)), P80244; purified B. subtilis ClpP, FRET peptide cleavage, 20 min; Potency, µM (doses to about 57.5 µM); actives 1.9% (n = 340,000); AID 651965, 2013; active = well fitted falling curve with a large enough effect; inconclusive = small, poorly fitted or top-dose-only effect; inactive = no such curve, though single readings can be large or run the other way; also: the source files actives as falling curves though it sought activators and does not explain the sign; nearly all actives have a fitted effect of over 65% in size
Target sequence (P80244 whole entry, looked up): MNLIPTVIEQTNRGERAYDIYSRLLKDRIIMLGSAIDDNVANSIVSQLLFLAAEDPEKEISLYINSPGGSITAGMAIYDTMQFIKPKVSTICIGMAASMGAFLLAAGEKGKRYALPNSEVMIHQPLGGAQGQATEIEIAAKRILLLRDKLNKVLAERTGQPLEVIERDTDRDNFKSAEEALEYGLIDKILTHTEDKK
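Buffer: 100 mM Tris/HCl pH8, 100 mM KCl, 0.05% low protease BSA, 2.5% glycerol, 0.01% Tween-20. ClpP 10 microg/mL final; 20 min RT; delta FRET normalized to ADEP and DMSO controls.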
GRP78 ERSR act – inducers of ER stress response in human glioma cells. U87-MG GRP78 promoter luciferase reporter, 16 h. Potency, µM, hits mostly activators. actives 0.02% (n = 420,000). AID 602332; also: series mostly up to about 76 µM; nearly all actives have a fitted effect of over 35% in size
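Stably transfected U87-MG glioma cells carrying a GRP78-based luciferase sensor; 16 h compound incubation. Luminescence end-point read 10 min after Bright-Glo addition at room temperature.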
Mito fusion act – inhibitors of mitochondrial division or activators of mitochondrial fusion; S. cerevisiae fusion-defective mutant growth rescue, CellTiterGlo 48 h; Potency, µM (doses to about 46.1 µM), hits mostly activators; actives 0.23% (n = 320,000); also: nearly all actives have a fitted effect of over 45% in size
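Compounds are tested for their ability to restore growth of mitochondrial fusion-defective yeast strains at non-permissive 37C in YPEG medium over 48 hours. Viability is quantified by luciferase luminescence.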
AT treatment – potential ataxia-telangiectasia treatments restoring KAP-1 phosphorylation; F2112 A-T fibroblasts, KAP-1 phosphorylation AlphaLISA; neocarzinostatin DNA damage 30 min before lysis; Potency, µM (series often up to 57.5 µM), usual class: activators; actives 0.19% (n = 320,000); AID 485349; also: nearly all actives have a fitted effect of over 45% in size
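hTERT-immortalized A-T patient fibroblasts (F2112), 500 cells/well in OPTI-MEM, 1% FBS, got compounds for 60 min, then NCS for 30 min at 37C. Lysates were then assayed for phospho-KAP-1 by AlphaLISA (anti-pKAP1 donor, anti-KAP1 acceptor beads), 6 hr at 25C.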
MBNL1-CUG inh – MBNL1-poly(CUG) RNA binding inhibition. Q9NR56. TR-FRET MBNL1-His/biotin-(CUG)12 binding, 665/545 ratio. Potency, µM (doses to about 57.5 µM), hits mostly inhibitors. actives 0.036% (n = 280,000). AID 2675; active = well fitted inhibition curve with a large enough effect in the signal ratio, with a control signal flat, not every such curve was filed as active; inconclusive = small, poorly fitted or top-dose-only effect, or effect the other way, or a change in a side signal; inactive = no such curve, though single readings can be large or run the other way; the % refers to the signal ratio
Target sequence (Q9NR56 whole entry, looked up): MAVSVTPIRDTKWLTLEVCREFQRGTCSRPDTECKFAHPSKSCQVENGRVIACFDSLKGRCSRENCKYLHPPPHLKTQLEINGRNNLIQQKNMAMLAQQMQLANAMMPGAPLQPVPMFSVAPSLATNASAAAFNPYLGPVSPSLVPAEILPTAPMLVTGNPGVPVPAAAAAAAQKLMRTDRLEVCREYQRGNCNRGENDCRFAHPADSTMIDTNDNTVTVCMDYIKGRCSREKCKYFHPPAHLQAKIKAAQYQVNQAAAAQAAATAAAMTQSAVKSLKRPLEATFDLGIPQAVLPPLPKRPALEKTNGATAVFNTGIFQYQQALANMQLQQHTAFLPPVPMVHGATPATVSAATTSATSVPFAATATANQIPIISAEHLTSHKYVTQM
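Compound titration spanned 92 nM–58 uM against the MBNL1-His/biotin-(CUG)12 complex. After 60 min at room temperature with 5 nM streptavidin-XL665 and 0.055 ng/ul terbium anti-His, ratiometric 665/545 nm emission (Ex 340 nm) normalized to controls.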
TCR activator – activators of T cell receptors; Potency, µM (series often up to 9.22 µM), actives largely listed as activators; primary human leukocytes, anti-CD3, IL-2 HTRF, 48 h; 330,000 tested, under 10 active; AID 504894
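Using a-CD3 beads without co-stimulation, primary human leukocytes were exposed to compounds for 48 hr. An HTRF IL-2 kit measured the cytokine, with europium-to-d2 energy transfer producing emission at 665nm upon 320nm excitation.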
Numbers stand for hits; 0 = inactive; ? = inconclusive; - = no result shown; ! = a repeat was not active; [ ] = dose if it differs, or a comment. Unless noted, calls follow the shape of the dose curve; as a rule, active = well fitted curve in the direction sought with a large enough effect; inconclusive = small, poorly fitted or top-dose-only effect, or another doubt; inactive = no such curve, though single readings can be large; an effect the other way counts as inactive or inconclusive.

SMILES | ClpP mod | GRP78 ERSR act | Mito fusion act | AT treatment | MBNL1-CUG inh | TCR activator
O=C(/C=C/Nc1ccc([N+](=O)[O-])cc1Br)c1cccc2ccccc12 | 25µM | 0 | 0 | 0 | 0 | 0
CCn1cc(S(=O)(=O)c2ccccc2)c(=O)c2cc(F)c(N3CCCC3)cc21 | 25µM | 0 | - | - | - | -
COc1ccc(S(=O)(=O)N2CCOC23CCN(S(=O)(=O)c2cccs2)CC3)cc1 | 0 | 0 | 0 | 0 | - | 0
CCCCn1cc[n+](C)c1 | - | 0 | - | - | - | -
CN(C)c1cc(Nc2ccc(O)cc2)c([N+](=O)[O-])c2nonc12 | 0 | 0 | 0 | 7.1µM | ? | 0
CCOC(=O)c1ccc(-c2cccc(-c3cc(=O)oc4cc(OC)cc(OC)c34)c2)cc1 | 20µM | 0 | - | 0 | - | 0
O=C(c1ccc(F)cc1)C(CN1CCOCC1)c1ccccc1 (configuration not stated) | 0 | 0 | 0 | 40µM | 0 | 0
O=C1/C(=C/c2ccsc2)CC/C1=C\c1cccs1 | - | 0 | 12µM | - | - | -
CCCCc1nc(NCC2CCCO2)c(C#N)c2c1COC(C)(C)C2 (configuration not stated) | 7.94µM | 0 | 0 | 0 | 0 | 0
O=C(NCc1ccco1)c1cc2ccc(O)cc2oc1=O | 0 | 0 | 0 | 0 | ? | 0
CC(=O)Oc1ccccc1C1=NN(C(=O)/C=C/c2ccccc2)C(c2ccccc2)C1 (configuration not stated) | 0 | 0 | 15.8µM | 0 | 0 | 0
COc1ccccc1C1CN(CCNC(=O)c2cnsn2)Cc2ccccc2O1 (configuration not stated) | - | 0 | - | - | - | -
O=c1oc2ccccc2cc1-c1nc2c(s1)CCCC2 | 35µM | 0 | 0 | 0 | 0 | 0
Cc1ccc(-c2cc(C(F)(F)F)c(C#N)c(SCCC#N)n2)o1 | 4.5µM | 0 | 0 | 0 | 0 | -
CCn1cc(C2C(C(=O)Nc3cc(C)ccn3)=C(C)NC3=C2C(=O)CC(C)(C)C3)c(C)n1 (configuration not stated) | 10µM | 0 | 0 | 0 | 0[11.5 µM] | 0
Cc1cc(C)n2nc(NCc3cccc(Br)c3)nc2n1 | 14µM | 0 | 0 | 0 | 0 | 0
Cc1c(O)cc2c(c1O)C(=O)CC(c1ccccc1)O2 (configuration not stated) | 0 | 28.2µM | 0 | 0 | 0 | 0
Cc1cccc(NC(=O)CN(CC2CCCO2)C(=O)c2ccc(S(C)(=O)=O)cc2)c1C (configuration not stated) | 25.1µM | 0 | 0 | 0 | - | 0
COc1ccc(CNC(=O)c2cccc(C)c2[N+](=O)[O-])cc1 | 0 | 0 | 0 | 0 | 0 | 0
CN(C)C(=O)NC1CCCCCCC1 | - | 0 | - | - | - | -
CCOc1ccc2cc(C#N)c(SCC(=O)OCc3ccccc3)nc2c1 | 0 | 0 | - | - | - | -
O=C(c1csnn1)N1CCC2(CC1)CN(c1ccccn1)C2 | - | 0 | - | - | - | -
O=C(Nc1nc(-c2ccc(S(=O)(=O)N3CCOCC3)cc2)cs1)c1ccccc1 | 0 | 0 | 0 | 0 | 0 | 0
C[C@H](c1ccccc1)N1C[C@@H](COCc2ccccc2)Oc2cc(N3CCC[C@H]3CO)ccc2S1(=O)=O | 0 | - | - | - | - | -
CCCCCCCCCCCCCCCC(=O)NCCO | 0 | 0 | 4.1µM! | 0 | - | 0
SMILES | ClpP mod | GRP78 ERSR act | Mito fusion act | AT treatment | MBNL1-CUG inh | TCR activator
COCC(=O)Nc1nnc(-c2cccs2)s1 | ? | 0 | 0 | 0 | 0 | 0
CCn1nc(NC(=O)CC(C)C)c2cc3ccc(C)cc3nc21 | 0 | 0 | 0 | 20µM | 0 | 0
COc1ccc(C2C=C(C34CC5CC(CC(C5)C3)C4)NC(=S)N2)cc1 (configuration not stated) | 0 | 0 | 11.2µM | 0 | ? | 0
Cc1ccc(S(=O)(=O)c2nnn3c2nc(Nc2cccc(C)c2)c2ccccc23)cc1 | 0 | 0 | 0 | 0 | 0 | 0
O=c1c(-c2cccs2)nc2cnc(N3CCOCC3)nc2n1Cc1cccs1 | - | 0 | - | - | - | -
O=C(COc1ccccc1C(=O)OCC(=O)N1CCOCC1)Nc1ccc(Br)cc1 | 0 | - | - | - | - | -
O=C(Nc1nnc(-c2ccc(Cl)cc2)o1)Nc1ccccc1Cl | 28µM | 0 | 0 | 0 | 0 | 0
CCOc1cccc(/C=C/c2ccc3cccc(O)c3n2)c1OC | - | 0 | 0 | 7.9µM | 0 | 0
CN1CCN(S(=O)(=O)c2ccc(NC(=O)c3cccs3)cc2)CC1 | 0 | 0 | 0 | - | 0 | 0
COCCCn1c(C(=O)N2CCOCC2)cc2c(=O)n3cccc(C)c3nc21 | 28µM | 0 | - | - | - | 0
O=C(Nc1ccc(Cl)cc1)c1csc(-c2ccccc2)n1 | 0 | 0 | 0 | 18µM | 0 | 0
CCCNC(=S)N(Cc1ccccc1)Cc1nc2ccccc2c(=O)[nH]1 | 28.2µM | 0 | 0 | 0 | 0 | 0
CN(C)S(=O)(=O)Oc1ccc(Cl)cc1C(=O)Nc1cccc(C(F)(F)F)c1 | 0 | 0 | 0 | 0 | 0 | -
COCC1CCCN(Cc2ccc3c(c2)CN(C(=O)c2ccc(OC)nc2OC)CCO3)C1 (configuration not stated) | - | 0 | - | - | - | -
O=C(NCC1Cc2cccc(-c3cnccn3)c2O1)c1ccc2c(c1)OCCO2 (configuration not stated) | - | 0 | - | - | - | -
O=C(Nc1ccc(Cl)cc1Cl)c1csc(-c2cccnc2)n1 | 0 | 0 | 0 | 40µM | 0 | 0
Cc1cccc(NC(=O)CN(CC2CCCO2)C(=O)c2cc(S(=O)(=O)N(C)C)ccc2F)c1C (configuration not stated) | - | 0 | - | 0 | - | 0
COc1ccc(NC(=O)Cn2c(=O)n(CCc3ccccc3)c(=O)c3c4c(sc32)CCCC4)cc1 | 0 | 0 | - | - | - | -
COCCNC(=O)c1c[nH]c2ccc(S(=O)(=O)N3CCOCC3)cc2c1=O | 0 | 0 | 0 | 0 | 0 | 0
CCC(C)NC(=O)c1cn(CCOC)c(=O)c2c1c1ccccc1n2C (configuration not stated) | 0 | 0 | 0 | 8.9µM | 0 | 0
O=C(Nc1ccc2c(c1)C(=O)N(CC1CCCO1)C2=O)c1ccccc1Br (configuration not stated) | 22.4µM | 0 | 0 | 0 | ? | 0
CCCCC1OC23CCCCC2C(C#N)(C(=N)O3)C1(C#N)C#N (configuration not stated) | ? | 0 | 0 | 0 | 0 | 0
CCC(COC(=O)Nc1cccc(C)c1)NC(=O)OCC(C)C (configuration not stated) | 10µM | 0 | 0 | 0 | 0 | 0
CN(C)/C=N/c1c(C#N)cnn1-c1ccc(F)c(Cl)c1 | - | 0 | - | - | - | -

High-throughput results (PubChem)
